# Screening data: PubChem BioAssay, Center for Chemical Genomics, University of Michigan
# CDC25B-CDK2 inh = human CDC25B-CDK2/CyclinA binding inhibition. z-score (test concentration not listed). AID 1259370. P30305+P24941. HTRF CDC25B-CDK2/CyclinA binding, anti-His/anti-Flag; hits give high values. actives 0.72% (n = 94,000); in the data active = z-score above about 3.2
# HIV TAR-Tat = HIV-1 TAR-Tat binding disruption; z-score (test concentration not listed); HIV-1 TAR RNA, Tat peptide displacement FRET; hits give high values; actives 0.6% (n = 100,000); active = z-score of 3 or more in at least 2 runs
# Active calls of the source: *; · = not tested or not shown. Most compounds without a hit are left out; they make up all but 0.93% or so of the library.
SMILES,CDC25B-CDK2 inh,HIV TAR-Tat
COc1ccc(OCCn2nnc3sc4c(c3c2=O)CCCC4)cc1,0.44,3.31*
Cc1ccc(-c2nn3c(C)nnc3s2)cc1,-0.67,0.49
CC(=O)NC1=NN(C(C)=O)C(c2ccc(Sc3ccc(C)cc3)o2)S1 (configuration not stated),-0.44,1.97
CCN1CCN(c2cc(-c3ccccc3)nc(C)n2)CC1,-1.35,0.39
CC1=C(C(=O)OC2CCCCC2)C(c2ccccc2)C2=C(CCCC2=O)N1 (configuration not stated),-0.94,1.04
CCn1c(SCC(=O)Nc2nc3ccccc3s2)nnc1-c1cc2ccccc2o1,·,1.85
N#CC1=C2N=C(N)c3ccccc3N2C2=C(C(=O)CCC2)C1c1ccccc1Cl (configuration not stated),-0.95,-1.24
CC(=O)Oc1cc(-c2coc3cc(OC(C)=O)c(OC(C)=O)c(OC(C)=O)c3c2=O)cc(OC(C)=O)c1OC(C)=O,·,24.8*
COCCn1c(CN2CCN(c3ccccc3F)CC2)nc2c1c(=O)n(C)c(=O)n2C,-0.4,-0.24
Brc1ccc(C2Nc3cccc4cccc(c34)N2)cc1,-0.51,-0.41
COc1ccc2cc(C(=O)Nc3ccc(Cl)cc3)sc(=O)c2c1OC,0.18,6.36*
COc1cc(C2CC(=O)N3CN(c4ccc(F)cc4)CSC3=C2C#N)ccc1O (configuration not stated),3.32*,28.7*
Cc1cc2c(cc3c(SCC(=O)NCc4ccco4)nncn32)o1,·,27.4*
O=C(Cn1nc2c(cc1=O)CCCC2)Nc1ccc(Cl)cc1,·,1.33
Cc1cc(C)n(-c2nc3c(c(=O)n2CC(=O)NC(C)(C)C)CCCC3)n1,·,1.33
O=S(=O)(NCc1cn2ccccc2n1)c1ccc2c(c1)CCCC2,-0.65,1.7
Cc1cc(=O)c2c(O)c(O)ccc2o1,-2.16,·
CC(=O)N1c2ccc(S(=O)(=O)N3CCOCC3)cc2CC1C(=O)NC1CCCCC1 (configuration not stated),·,0.52
O=C(O)CN(CCN(CC(=O)O)Cc1ccccc1O)Cc1ccccc1O,·,2.22
CC(C)Cn1cnc2nc(CSc3ccccc3NC(=O)c3cccs3)cc(=O)n21,-4.47,0.9
Cc1[nH]ccc2c1[nH]c1cc(=O)ccc12,·,22.4*
O=C(Nc1ncc(Cc2ccc(F)cc2)s1)c1ccc2snnc2c1,-1.71,-1.52
Clc1ccc(Cc2nnc3sc(/C=C/c4ccco4)nn23)cc1,4.16*,19.1*
CCCCN1C(=O)C(O)(CC(=O)c2ccccc2)c2ccccc21 (configuration not stated),11.8*,-1.56
Cc1ccc(C(=O)Nc2nnc3n2CCCS3)cc1C,·,1.06
SMILES,CDC25B-CDK2 inh,HIV TAR-Tat
CCN(Cc1cc2cc(C)ccc2[nH]c1=O)S(=O)(=O)c1ccc(C)cc1,-2.46,0.92
CN(Cc1ccccc1)C(=O)Cn1nc(-c2ccco2)ccc1=O,·,0.47
CCOc1ccc(-c2csc(-c3cc4c([nH]c3=O)CC(c3ccco3)CC4=O)n2)cc1 (configuration not stated),18.9*,-5.33
Cc1csc2nc(CN(C)c3ccccc3)cc(=O)n12,·,4.55*
NC(CO)C(=O)NNCc1ccc(O)c(O)c1O (configuration not stated),-1.46,13.3*
CC(C)(C)c1nnc2sc(/C=C/c3ccco3)nn12,-1.53,-2.21
C(=C\c1nn2cnnc2s1)/c1ccco1,-0.67,20.8*
O=C(NCc1cccnc1)c1cc(-c2ccc(Cl)cc2)on1,-0.62,·
Cc1ccccc1Cn1c(/C=C/c2ccco2)nc2ccccc21,3.55*,-6.72
COc1ccc2[nH]c(=O)cc(C(=O)O)c2c1,0.85,12.6*
O=C1c2ccccc2C(Nc2cccnc2)N1c1cccnc1 (configuration not stated),-0.21,-0.44
COc1cccc(NC(=O)Nc2nc3c(s2)CCCCCC3)c1,·,-0.19
O=C(c1ccc(Cl)cc1Cl)N1CCc2[nH]c3ccc(F)cc3c2C1,-2.22,·
O=C1N(Cc2ccccc2)C2CS(=O)(=O)CC2N1c1ccc(F)cc1 (configuration not stated),·,1.66
O=C(Nc1ccc2c(c1)OCCO2)c1cnc(N2CCOCC2)nc1,·,0.81
COc1ccc(-c2cc(C(=O)OC(C)C)c3cc(Br)ccc3n2)cc1,15.1*,·
C=CCOc1ccc(C2C3=C(CC(C)(C)CC3=O)NC3=C2C(=O)CC(C)(C)C3)cc1,-0.83,-0.05
CCOC(=O)N1CCN(C(=O)Nc2ccc3snnc3c2)CC1,-0.22,1.91
COc1cccc(/C=C/c2nc(C#N)c(N(C)Cc3ccccc3)o2)c1,-1.37,-1.4
CCOC(=O)/C=C/C(=O)O,-0.92,·
O=C1CC(c2ccccc2)S(=O)(=O)c2ccccc2N1Cc1ccc(F)cc1 (configuration not stated),-0.49,0.16
Cc1nc2sc(C(c3ccco3)N3CC(C)OC(C)C3)c(O)n2n1 (configuration not stated),0.08,·
O=C(CSc1n[nH]c(-c2ccco2)n1)c1ccc(Cl)cc1,-2.18,17*
COc1ccccc1-c1noc(CSc2nnc(-c3ccncc3)n2-c2ccc(F)cc2)n1,-2.08,0.83
COc1ccc(C(=O)c2c(N)c(-c3nc(-c4ccccc4)cs3)c3ccccn23)cc1,-0.57,3.62
SMILES,CDC25B-CDK2 inh,HIV TAR-Tat
CSc1nc(C)cc(Nc2ccc(N3CCC(C)CC3)cc2)n1,-0.87,0.65
Cn1c2c(c(=O)[nH]c1=O)C(c1ccc([N+](=O)[O-])o1)C1=C(N2)c2ccccc2C1=O (configuration not stated),0.36,3.6*
CC1CCCN(CCCNS(=O)(=O)c2ccc(-c3ccc(=O)[nH]n3)o2)C1 (configuration not stated),·,-0.05
CCc1nc2c(cnn2-c2ccc(Cl)cc2)c(=O)n1-c1ccc(OC)cc1,-0.11,·
O=c1cc(-c2ccccc2)nc2nc(-c3ccco3)[nH]n12,-0.39,6.53*
O=C(NCCN1CCc2ccccc2C1)Nc1ccccc1F,-0.6,-0.3
CCc1ccc(N2CC34C=CC(O3)C(C(=O)OC(C)C)C4C2=O)cc1 (configuration not stated),0.42,0.5
CC(C)NC(=O)c1ccc2c(c1)CCN2S(C)(=O)=O,-0.84,1.49
O=C(O)c1cc2ncc(Br)cn2n1,·,17.9*
Cc1ccc(C2Nn3c(C)nnc3SC2C(=O)Nc2ccc(C)c(Cl)c2)cc1 (configuration not stated),0.14,0.62
C=CCN1C(=O)C2(/C(=C(/O)c3ccc(C)cc3)C(=O)C(=O)N2CCOC)c2ccccc21 (configuration not stated),-0.31,0.16
CCc1nn(CC(=O)N2CCN(CC)CC2)c(=O)c2cc3sccc3n12,0.73,-0.51
CCOC(=O)c1nn(-c2ccc(C)cc2)c(=O)c2c(N)scc12,17.8*,-5.45
CCc1ccc(C2CC(=O)N3CN(c4ccccc4)CSC3=C2C#N)cc1 (configuration not stated),4.46*,-1.18
NNC(=O)c1csc(-c2cccc(-n3cccc3)c2)n1,16.9*,·
O=C(CSc1nc2nccnc2c(=O)n1CCc1c[nH]c2ccccc12)NCC1CCCO1 (configuration not stated),-2.73,0.23
Cn1c(=O)c2cc3cc(Cl)ccc3nc2c2c(=O)n(-c3ccccc3)c(=O)n(-c3ccccc3)c21,-1.31,·
Cc1ccc(NS(=O)(=O)c2c(C)[nH]c(=O)[nH]c2=O)c(C)c1,·,0.67
Cc1nn2c(=O)cc(CN(C)c3ccccc3)nc2s1,·,0.36
O=C(Cn1ncn2nc3c(c2c1=O)CCCC3)Nc1cccc(Cl)c1,·,1.8
N#Cc1c(NC(=O)c2cc3ncc(Br)cn3n2)sc2c1CCCC2,0.64,7.3*
